Measurements as given in the supplement of paper PMC6555819.

Assays:
Experiment in all cases: PBM binding z-score (relative to random genomic background probes); higher = stronger binding; sequences stand for … in GC…GCGATTGACAGCGTAGAATGAAGG
[1] = test system: FXR:RXRa (NR concentration 270 nM, RXRa partner concentration 90 nM)
Procedure, shortened: (§1)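 Binding buffer was PBS pH 7.4 with 2% milk, 0.02% Triton X-100, 1 mM DTT, 0.2 mg/mL BSA and 0.4 mg/ml salmon testes DNA. In it, ligand-free nuclear receptor dimers were incubated 1 h on custom Agilent 4×180K protein-binding microarrays carrying double-stranded probes. Antibodies against each partner (one per run) detected binding, and z-scores were calculated against random background probes after regression normalization of scanned fluorescence.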

[2] = test system: LXRa:RXRa (NR concentration 270 nM, RXRa partner concentration 90 nM)
Procedure, shortened: as §1

[3] = test system: LXRa homodimer (NR concentration 270 nM)
Procedure, shortened: as §1

[4] = test system: LXRb:RXRa (NR concentration 270 nM, RXRa partner concentration 90 nM)
Procedure, shortened: as §1

[5] = test system: LXRb homodimer (NR concentration 270 nM)
Procedure, shortened: as §1

[6] = test system: PPARa:RXRa (NR concentration 270 nM, RXRa partner concentration 90 nM)
Procedure, shortened: as §1

[7] = test system: PPARg:RXRa (NR concentration 180 nM, RXRa partner concentration 90 nM)
Procedure, shortened: as §1

[8] = test system: PPARg:RXRa 270nM:90nM, anti-RXR (NR concentration 270 nM, RXRa partner concentration 90 nM)
Procedure, shortened: as §1

[9] = test system: PPARg:RXRa 30nM:10nM, anti-RXR (NR concentration 30 nM, RXRa partner concentration 10 nM)
Procedure, shortened: as §1

[10] = test system: PPARg:RXRa 90nM:30nM, anti-RXR (NR concentration 90 nM, RXRa partner concentration 30 nM)
Procedure, shortened: as §1

[11] = test system: PPARg:RXRa DBDmut IVT, anti-RXR (DBD mutation: RXRa K156A/R161A, NR concentration 270 nM, RXRa partner concentration 90 nM)
Procedure, shortened: as §1

[12] = test system: PPARg:RXRa IVT, anti-PPARg (NR concentration 270 nM, RXRa partner concentration 90 nM)
Procedure, shortened: as §1

[13] = test system: PPARg DBDmut:RXRa IVT, anti-PPARg (DBD mutation: PPARg1 K132A/R137A, NR concentration 270 nM, RXRa partner concentration 90 nM)
Procedure, shortened: as §1

[14] = test system: PPARg DBDmut IVT, anti-PPARg (DBD mutation: PPARg1 K132A/R137A, NR concentration 270 nM)
Procedure, shortened: as §1

[15] = test system: PPARg homodimer (NR concentration 180 nM)
Procedure, shortened: as §1

[16] = test system: PXR:RXRa (NR concentration 270 nM, RXRa partner concentration 90 nM)
Procedure, shortened: as §1

[17] = test system: PXR homodimer (NR concentration 270 nM)
Procedure, shortened: as §1

[18] = test system: RARa:RXR (NR concentration 270 nM, RXRa partner concentration 90 nM)
Procedure, shortened: as §1

[19] = test system: RARa homodimer (NR concentration 270 nM)
Procedure, shortened: as §1

| Sequence | PBM binding z-score [1] | PBM binding z-score [2] | PBM binding z-score [3] | PBM binding z-score [4] | PBM binding z-score [5] | PBM binding z-score [6] | PBM binding z-score [7] | PBM binding z-score [8] | PBM binding z-score [9] | PBM binding z-score [10] | PBM binding z-score [11] | PBM binding z-score [12] | PBM binding z-score [13] | PBM binding z-score [14] | PBM binding z-score [15] | PBM binding z-score [16] | PBM binding z-score [17] | PBM binding z-score [18] | PBM binding z-score [19] |
| --- | --- | --- | --- | --- | --- | --- | --- | --- | --- | --- | --- | --- | --- | --- | --- | --- | --- | --- | --- |
| GCTGCTAGGTCAGGTTGGTCTGCTAACGGGTACG | 1.17 | 0.795 | -0.237 | 0.627 | -0.557 | 1.4 | 0.225 | 0.854 | -0.545 | 0.295 | 3.08 | 2.35 | -0.411 | -0.998 | 0.673 | 0.505 | -0.437 | 0.971 | 0.182 |
| CGAACTAGCTCAAGGACAGTGAATCTCCGCACGC | 0.148 | -0.503 | 0.172 | -0.398 | -0.571 | -0.568 | 0.277 | -0.53 | -0.374 | -0.661 | 0.26 | -0.559 | -0.68 | -0.183 | -0.00792 | -0.255 | -0.354 | -0.192 | -0.143 |
| CAAACTAGGTCACGAAAGGTCAACGTCGAATGAC | 7.41 | 7.98 | 7.42 | 7.06 | 2.11 | 6.81 | 10.6 | 8.8 | 7.57 | 9.28 | 8.6 | 9.17 | 3.99 | 4.43 | 6.55 | 7.35 | 2.65 | 7.97 | 4.53 |
| CGTCCAAGGTCAATGCAAGGTCAGTGAAAGCATT | 7.23 | 5.69 | 4.1 | 5.16 | 1.06 | 5.79 | 4.73 | 5.14 | 2.05 | 3.82 | 3.53 | 4.28 | 0.246 | 0.606 | 5.89 | 6.14 | 2.19 | 6.91 | 2.02 |
| CCTCGGAGGACACCAGGAGGTCAGAGCTGCCAGA | 1.2 | 1.69 | 0.739 | 1.12 | -0.792 | 2.14 | 0.153 | 0.169 | -0.691 | -0.278 | -0.249 | 0.459 | -1.54 | -1.67 | 1.78 | 2.17 | -0.014 | 2.56 | 0.922 |
| CCTTACCGGTCAAGGTTATAGCACGGGTGGTACG | 1.7 | 1.88 | 0.946 | 1.05 | 0.381 | 1.83 | 0.758 | 0.908 | -0.303 | 0.282 | -0.499 | 0.825 | -0.737 | -0.375 | 1.58 | 1.16 | 0.299 | 1.3 | 0.889 |
| ACTAGTTGGTAAGCTGAGGTCACACACAATTCGG | 2.58 | 3.17 | 2.68 | 3.35 | 0.606 | 3.57 | 1.54 | 1.96 | 0.653 | 1.13 | 0.595 | 1.93 | 1 | 0.246 | 2.25 | 4.72 | 1.85 | 4.42 | 1.2 |
